Assay results as given in paper PMC4336329 (PLoS ONE, 2015).
Hit rate of the full screen: of about 310,000 compounds, about 14,000 (4.5%) showed an effect of 50% or more. Effects have a minus sign here. The full list was thinned out, with strong results kept by preference.

molecular target: human ether-à-go-go-related gene (hERG) potassium channel (human, UniProt Q12809); experiment: primary screen, population patch clamp on CHO cells stably expressing hERG; higher = less effect of the substance
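Also: peak tail current of the secondary pulse compared with the same well before compound.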

human ether-à-go-go-related gene (hERG) potassium channel, sequence (Q12809 whole entry, looked up): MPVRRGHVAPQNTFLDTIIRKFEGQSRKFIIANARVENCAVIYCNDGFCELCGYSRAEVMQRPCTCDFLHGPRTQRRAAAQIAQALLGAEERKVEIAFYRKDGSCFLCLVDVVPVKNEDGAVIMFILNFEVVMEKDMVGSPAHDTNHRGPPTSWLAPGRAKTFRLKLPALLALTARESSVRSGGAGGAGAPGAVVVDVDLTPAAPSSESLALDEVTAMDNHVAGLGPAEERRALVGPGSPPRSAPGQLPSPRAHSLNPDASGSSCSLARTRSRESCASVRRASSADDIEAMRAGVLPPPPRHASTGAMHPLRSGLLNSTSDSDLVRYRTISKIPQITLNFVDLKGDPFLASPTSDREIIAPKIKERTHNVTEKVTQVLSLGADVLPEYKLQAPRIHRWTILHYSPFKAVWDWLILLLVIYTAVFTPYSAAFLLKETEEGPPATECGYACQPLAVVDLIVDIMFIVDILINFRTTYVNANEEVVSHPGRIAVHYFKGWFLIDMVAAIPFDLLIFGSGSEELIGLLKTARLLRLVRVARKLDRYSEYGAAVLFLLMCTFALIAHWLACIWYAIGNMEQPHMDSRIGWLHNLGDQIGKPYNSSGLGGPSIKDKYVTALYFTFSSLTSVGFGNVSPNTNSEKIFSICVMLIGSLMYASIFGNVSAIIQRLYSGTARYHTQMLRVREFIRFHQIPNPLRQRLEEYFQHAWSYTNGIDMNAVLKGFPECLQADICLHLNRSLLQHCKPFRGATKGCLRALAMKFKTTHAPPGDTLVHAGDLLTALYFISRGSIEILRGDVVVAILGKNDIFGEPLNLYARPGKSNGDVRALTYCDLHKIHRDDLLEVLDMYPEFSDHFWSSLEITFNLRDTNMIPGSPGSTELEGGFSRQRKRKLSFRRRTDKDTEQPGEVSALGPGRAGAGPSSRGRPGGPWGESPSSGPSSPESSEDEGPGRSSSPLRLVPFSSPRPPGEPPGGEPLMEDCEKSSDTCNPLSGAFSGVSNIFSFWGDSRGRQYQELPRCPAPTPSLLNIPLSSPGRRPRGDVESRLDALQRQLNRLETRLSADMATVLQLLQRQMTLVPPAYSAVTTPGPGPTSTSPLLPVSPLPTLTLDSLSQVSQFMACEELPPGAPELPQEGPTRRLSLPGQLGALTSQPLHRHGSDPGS

| Structure (SMILES) | hERG current change (%, negative = inhibition) at 10uM [%] |
| --- | --- |
| Cc1ccc(N2C(=O)C(CC(=O)Nc3cccc(F)c3)N(CCc3ccncc3)C2=O)cc1 (centres unmarked) | -52.3 |
| COc1cccc(-c2csc(/C(C#N)=C/Nc3cc4oc5ccccc5c4cc3OC)n2)c1 | 12.8 |
| COc1ccc(/C=C/CN2CCN(Cc3ccc(F)cc3)C(CCO)C2)cc1 (centres unmarked) | -58.5 |
| Cc1ccsc1C(=O)C1CCCN(Cc2cnn(C(C)C)c2)C1 (centres unmarked) | -56.4 |
| NC(=O)N/N=C/c1cn(-c2ccccc2)nc1-c1cccnc1 | 4.92 |
| CCOc1ccc(NC(=O)COC(=O)c2c(OC)cccc2OC)cc1 | -1.27 |
| CC(NC(=O)c1ccccc1F)c1nnc(SCC(=O)NC2=NCCS2)n1C (centres unmarked) | 22.3 |
| O=C1NC(=O)C(CCc2ccncc2)(CCc2ccncc2)C(=O)N1CCc1ccccc1 | -71.7 |
| COc1ccc(S(=O)(=O)N2CCC(N3CCN(c4ccccc4OC)CC3)CC2)cc1 | -66.5 |
| Nc1sc(-c2ccccc2)c(Cc2ccccc2)c1C(=O)O | -2.59 |
| CN(CC(=O)Nc1ccc(SC(F)F)cc1)C1CCCCC1 | -70 |
| O=C(Nc1ccccc1)/C(=C/c1cccnc1)NC(=O)c1ccco1 | -4.49 |
| C=CCn1c(SCC(=O)NCCO)nc2sc(C)c(C)c2c1=O | 11.6 |
| O=c1[nH]c(C2CCCN(S(=O)(=O)c3ccccc3)C2)nc2c1nnn2Cc1ccc(OC(F)(F)F)cc1 (centres unmarked) | 26.6 |
| CCN(CC)S(=O)(=O)N1CCC(C(=O)NCc2ccc(C)cc2)CC1 | -16.9 |
| COc1ccc2nc(NC(=O)C3CCN(S(=O)(=O)c4cccs4)CC3)sc2c1 | -13.6 |
| CCCCCCOC(=O)c1ccc(NC(=O)c2cc(OC)c(OC)c(OC)c2Br)cc1 | 5.84 |
| Cc1ccc(C)c(SCC(=O)Nc2cccnc2Cl)c1 | 0.545 |
| NS(=O)(=O)c1ccc(CCNC(=O)CCCCCNc2nc(=S)[nH]c3ccccc23)cc1 | 24.4 |
| COc1cccc(N2CCN(Cc3nc4ccccc4c(=O)[nH]3)CC2)c1 | -18.9 |
| Cc1ccc(-c2nnc(N3CCOCC3)c3ccccc23)cc1S(N)(=O)=O | 17.3 |
| Cc1ccc(NC(=O)C(=O)NCc2ccc(/C=N/NC(=O)c3c(C)nc4cc(C)ccn34)o2)cc1 | -64 |
| COc1ccc(/C=C2/C(=O)N=C(N)N2C)cc1OC | 7.3 |
| c1ccc2nc(N3CCOCC3)c(N3CCOCC3)nc2c1 | -1.12 |

| Structure (SMILES) | hERG current change (%, negative = inhibition) at 10uM [%] |
| --- | --- |
| O=C(OCC#CCSc1nnc(-c2ccncc2)o1)c1cccs1 | -53.2 |
| O=C(Cn1c(=O)n2ncnc2c2c3c(sc21)CCCC3)c1ccccc1 | -20.1 |
| COc1ccc(/C=N\NC(=O)c2cc(O)c(O)c(O)c2)cc1COc1ccc(C(=O)OCC(C)C)cc1 | 21 |
| Cn1nccc1C(=O)N1CCC(Cc2ccccc2)CC1 | -9.69 |
| CCOC(=O)C1CSC(CC(=O)Nc2ccc(OC(F)(F)F)cc2)C(=O)N1 (centres unmarked) | -56.3 |
| O=C1C=C(c2ccc(CO)cc2)C[C@@H](c2ccc3c(c2)OCO3)C1 | -44.3 |
| Cc1ccc(-n2ncc3c2CC(C)(C)CC3NC(=O)CCCN2CCCC2=O)cc1 (centres unmarked) | -1.21 |
| COC(=O)c1sc(N2C(=O)C(O)=C(C(=O)c3ccc(C)o3)C2c2ccco2)nc1C (centres unmarked) | -4.73 |
| O=C(CSc1nnc(Cn2cnc3ccccc32)o1)c1ccccc1 | -7.21 |
| N#Cc1cccc(CN2CCC(=O)N([C@H](CO)c3ccccc3)CC2)c1 | -4.9 |
| CC(=O)Nc1ccc(S(=O)(=O)N2CCN(C(=O)C3COc4ccccc4O3)CC2)cc1 (centres unmarked) | -7.33 |
| O=S(=O)(NCC(c1cccnc1)N1CCN(c2ccc(F)cc2)CC1)c1cccs1 (centres unmarked) | -71.7 |
| O=C(c1ccc(Cl)s1)N1CCCC1 | -0.0803 |
| CCn1c(SCC(=O)NCc2ccccc2)nc2ccccc2c1=O | -11.6 |
| CCCCC(=O)N1C/C=C\C(c2ccc(OC)cc2)N(Cc2ccc(F)cc2)C(=O)[C@H]1Cc1ccccc1 (some centres unmarked) | 7.51 |
| O=C1CCN(CCc2ccccc2)CCN1[C@H](COc1ccccc1)c1ccccc1 | -75.9 |
| CC(=O)Cn1ncc(N2CCOCC2)c(Cl)c1=O | 4.26 |
| Cc1nc2c(-c3ccccc3)c(C)nn2c(C)c1CCC(=O)NCc1ccco1 | -29.9 |
| C=CCN(Cc1ccc(Cl)s1)C(=O)CNC(=O)CNC(=O)c1ccc(Cl)cc1Cl | -70.6 |
| CCCn1c(SCC(=O)Nc2ccc3c(c2)OCCO3)nnc1-c1ccco1 | -66.1 |
| COc1ccc(CCNC(=O)C2CCN(S(=O)(=O)c3ccc4nc5c(c(C(=O)O)c4c3)CCCC5)CC2)cc1OC | 1.65 |
| CCCN1C2CCCC1CC(NC(=O)c1ccccc1OCC)C2 (centres unmarked) | -47.2 |
| Cc1cc(-c2nn(-c3ccccc3F)cc2CN2CCC(O)CC2)c(C)s1 | -28.9 |
| Cc1ccc(NC(=O)CCN2CCC(C(N)=O)CC2)cc1 | 17.3 |

| Structure (SMILES) | hERG current change (%, negative = inhibition) at 10uM [%] |
| --- | --- |
| O=C(c1cc2c(=O)n3ccccc3nc2s1)N1CCN(Cc2ccccc2)CC1 | -27.7 |
| CCC(=O)c1ccc(OCC(=O)N(Cc2nnc(-c3ccccc3Cl)o2)C2CC2)cc1 | -67.2 |
| O=C1CSC(c2ccc([N+](=O)[O-])cc2)N1Cc1ccccc1 (centres unmarked) | -48.8 |
| CCOC(=O)N1CCN(S(=O)(=O)c2ccc(C(=O)N(CCN(CC)CC)c3nc4ccc(C)cc4s3)cc2)CC1.Cl | -23.8 |
| O=C(NCCc1nc2ccccc2[nH]1)c1ccc(Br)o1 | 3.87 |
| FC(F)(F)c1ccc(-c2csc(-c3ccno3)n2)cc1 | 1.72 |
| CC(=O)Nc1ccc(S(=O)(=O)N2CCSC2C(=O)O)cc1 (centres unmarked) | 0.312 |
| O=C(O)C(=O)O.c1csc(-c2nnc(N3CCCCCC3)c3ccccc23)c1 | -20.9 |
| N#CCN1C(=O)NC2(CCCc3sccc32)C1=O (centres unmarked) | 11.1 |
| Cc1cc(C)n(CC(=O)c2ccccc2)c(=O)c1C#N | 10.9 |
| Cl.O=C(CNCCO)N1CCc2ccccc21 | -5.27 |
| O=C(O)CC1SC(=O)NC1=O (centres unmarked) | 4.76 |
| COc1ccc(Cc2nc3ccc(C(=O)NCCCSC)cc3o2)cc1OC | 0.503 |
| Fc1ccc(CCNCc2ccc(Br)cc2)cc1 | -53.8 |
| CCN(CC)CCCNC(=O)c1cn(-c2cccc(OC)c2)c(=O)c2ccccc12 | -68.5 |
| CC(C)N(C(=O)CSc1ccc(S(=O)(=O)N2CCCCC2)cn1)C(C)C | -15.7 |
| CCN(CC(=O)Nc1ccc(Br)cc1)C(=O)Cc1cccc(F)c1 | -17.4 |
| N#Cc1c(C(F)(F)F)cc(-c2ccccc2)nc1SCC(=O)N1CCOCC1 | -8.28 |
| CCOC(=O)c1c(CN2CCCCC2)oc2ccc(OC)cc12.Cl | -58.4 |
| FC(F)(F)c1cccc(Cc2noc(CN3CCCC3)n2)c1 | 15.6 |
| CSc1nncc(/C(C)=N\Nc2ccccc2)n1 | 9.18 |
| CC(=O)c1cccc(NC(=O)C2CCCN(S(C)(=O)=O)C2)c1 (centres unmarked) | 8.02 |
| COC(=O)Cc1c[nH]c2cccc(OCC(O)CN(Cc3ccccc3)C(C)C)c12.O=C(O)c1ccccc1O (centres unmarked) | -63 |
| CSc1ncccc1C(=O)OCC(=O)c1cccs1 | 19.4 |

| Structure (SMILES) | hERG current change (%, negative = inhibition) at 10uM [%] |
| --- | --- |
| CC(=O)Nc1cccc(NC(=O)CSc2nnc(NC(=O)c3ccco3)s2)c1 | 4.45 |
| Cn1nc(-c2ccc(N3CCCCC3)c(NC(=O)c3ccco3)c2)c2ccccc2c1=O | 9.65 |
| O=C1CCC(c2ccccc2)=NN1 | 9.05 |
| CC(=O)N1CCC(C(=O)NCCOc2ccc(C)cc2)CC1 | 7.67 |
| CCOC(=O)C1=C(CN2CCN(C(=O)c3ccco3)CC2)NC(=O)NC1c1ccc(C)cc1 (centres unmarked) | -63.2 |
| CC(=O)c1cccc([N+](=O)[O-])c1 | 17.7 |
| COc1cc(Cl)c(C)cc1Nc1ncccn1 | 4.73 |
| CCN(CC(=O)Nc1ccc(C(=O)OC)cc1)C1CCCCC1 | -1.85 |
| Cc1cccc(CSc2nc3c(c(-c4cccs4)c2C#N)CN(C)CC3)c1 | -13.1 |
| CCOC(=O)C1(Cc2ccc(OC)cc2)CCN(C(=O)CCc2cnccn2)CC1 | -7.37 |
| c1c(C2CCCCC2)n[nH]c1CN1CCCCC1 | -53.9 |
| Cc1ccc2nc(SCC(=O)N3c4ccccc4CC3C)c(C)cc2c1 (centres unmarked) | 7.54 |
| COC(=O)C1=C(C(=O)OC)[C@@H]2N(C)c3ccc(OC)cc3[C@@]23C[C@@H](C(=O)OC)N(C(=O)NCCBr)C3=N1 | -32.9 |
| COc1cc(-c2nc3ccccn3c2/N=C/c2cccc(F)c2)ccc1O | 4.38 |
| O=C(Cn1nc(-c2ccccc2)ccc1=O)NCCN1CCN(c2cccc(Cl)c2)CC1 | -24.4 |
| CCN(C(=S)NCCOC)c1cccc2ccccc12 | 8.8 |
| CCCNS(=O)(=O)c1ccc(OCC(=O)NCc2ccc3c(c2)OCO3)cc1 | -23.8 |
| Cc1ccc(CNC(=O)C2CCC(=O)N(CCc3cccc(F)c3)C2)cc1 (centres unmarked) | -38 |
| CN(C)c1cccc(C(=O)N2CCCC(C(=O)c3cc(F)ccc3F)C2)c1 (centres unmarked) | 0.21 |
| O=C(NCc1ccc(Cl)s1)C1CCC(=O)N(CCc2ccccn2)C1 (centres unmarked) | -10.1 |
| C=C(C)COc1ccc2c(C)c(CC(=O)N3C[C@H]4C[C@@H](C3)c3cccc(=O)n3C4)c(=O)oc2c1 | -48.5 |
| Cc1[nH]n(-c2ccc([N+](=O)[O-])cc2)c(=O)c1C=NCCN1CCN(C(=O)c2ccccc2F)CC1 | -71.2 |
| O=C(CSc1nnc(-c2cccc(S(=O)(=O)N3CCOCC3)c2)n1C1CCCCCC1)NCc1ccccc1 | -17.5 |
